The record followed here is PubChem BioAssay (NCI).

The panel holds about 83,000 compounds, 20% with a hit somewhere; the sample as a whole holds those more often.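 Method: cells in 96-well plates; compound added at one concentration; 48 h incubation; percent growth measured; values under 10 scored active.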 A number with no mark means an inactive call. Calls of active or inactive are those of the source.

Test systems include SK-MEL-2 melanoma; EKVX NSCLC; SN12C renal; UO-31 renal; TK-10 renal; ACHN renal; A498 renal; CCRF-CEM leukemia; MOLT-4 leukemia; SR leukemia.
What all share (test): NCI-60 one-dose screen, 48 h (100 = growth as untreated, 0 = no growth, -100 = all killed)
Holding throughout (details): 10 µM unless noted

`CCO/C=N/S(=O)(=O)c1cc2c(cc1Cl)NC=NS2(=O)=O`: the growth in the test with SK-MEL-2 melanoma is 105%; in the test on EKVX NSCLC, 103%; in the test on SN12C renal, 104%; with UO-31 renal it was 89.1%; in the test on TK-10 renal it was 101%; in the test with ACHN renal, 112%. Also, the growth was 106% in the test with A498 renal, 95.7% in the test on CCRF-CEM leukemia, 109% with MOLT-4 leukemia and 108% in the test on SR leukemia.

Take `O=C(O)c1cn(C2CC2)c2cc(N3CCN(C(=O)CSc4nnc(-c5ccc(Cl)cc5)n4-c4ccccc4)CC3)c(F)cc2c1=O`: the growth was 104% with SK-MEL-2 melanoma; 111% in the test with EKVX NSCLC; 102% with SN12C renal; 84.7% in the test with UO-31 renal; 99.4% with TK-10 renal; 108% in the test with ACHN renal. Also, the growth in the test on A498 renal was 67.8%; with CCRF-CEM leukemia it was 84.3%; in the test on MOLT-4 leukemia, 103%; in the test with SR leukemia it was 89.9%.

As to `CC(=O)OCC1OC(OC2C(COC(C)=O)OC(OCCC[S-])C(OC(C)=O)C2OC(C)=O)C(OC(C)=O)C(OC(C)=O)C1OC(C)=O.[Au+].c1ccc(CN2[CH-]N(Cc3ccccc3)C(c3ccccc3)=C2c2ccccc2)cc1` (stereo not given), the growth with SK-MEL-2 melanoma was 13.4%; with EKVX NSCLC it was 28.1%; with SN12C renal, 9.26% (active); with UO-31 renal it was 9.47% (active); in the test on TK-10 renal, 38.5%; with ACHN renal, 15.1%. Besides, the growth in the test on A498 renal is -1.67% (active); in the test on CCRF-CEM leukemia, 11.5%; in the test with MOLT-4 leukemia, 15.3%; with SR leukemia, 11%.

Turning to `COc1cc(-c2nn(-c3ccc(Br)cc3)cc2CO)ccc1O`, the growth with SK-MEL-2 melanoma was 100%; in the test with EKVX NSCLC, 92.5%; in the test with SN12C renal, 97.1%; in the test with UO-31 renal, 59.9%; in the test on TK-10 renal, 110%; in the test on ACHN renal, 100%. For the same compound, the growth in the test with A498 renal was 77.2%; with CCRF-CEM leukemia, 54.9%; with MOLT-4 leukemia, 57.1%; in the test on SR leukemia, 65.4%.

For `CCN1CCN(Cc2ccc(NC(=O)c3cccc(C#Cc4cccc5[nH]nc(N)c45)c3)cc2C(F)(F)F)CC1`, the growth in the test with SK-MEL-2 melanoma was -70.1% (active); in the test on EKVX NSCLC, -46.4% (active); in the test with SN12C renal, -35.4% (active); in the test on UO-31 renal, -92.3% (active); in the test on TK-10 renal, -94.4% (active); with ACHN renal, -81.1% (active). Further, the growth in the test on A498 renal was -63.5% (active); in the test on CCRF-CEM leukemia, -16.2% (active); in the test with MOLT-4 leukemia, -31.2% (active); in the test with SR leukemia it was -49.2% (active).

For `CCCNc1nc(C)[nH]c(=O)c1S`, the growth was 95.6% in the test on SK-MEL-2 melanoma; 120% with EKVX NSCLC; 186% with SN12C renal; 90.8% in the test with UO-31 renal; 135% in the test on TK-10 renal; 94.7% in the test with ACHN renal. In addition, the growth in the test with A498 renal was 180%; in the test with CCRF-CEM leukemia it was 106%; with MOLT-4 leukemia, 96.3%; in the test with SR leukemia it was 101%.

Turning to `CCOCc1cc(C(C)(C)C)ccc1O`, the growth in the test on SK-MEL-2 melanoma was 110%; with EKVX NSCLC, 98.3%; in the test with SN12C renal, 102%; with UO-31 renal, 94.5%; in the test with TK-10 renal, 93.8%; in the test with ACHN renal, 105%. Besides, the growth with A498 renal was 74.2%; in the test with CCRF-CEM leukemia, 101%; in the test on MOLT-4 leukemia, 99.4%; in the test with SR leukemia, 88.7%.

In the case of `CC(=O)c1cnc(-c2ccccc2)nc1CBr`, the growth is 98.3% with SK-MEL-2 melanoma; 79.7% in the test with EKVX NSCLC; 51.2% in the test with SN12C renal; 44.7% with UO-31 renal; 79% in the test on TK-10 renal; 35.3% with ACHN renal. Besides, the growth in the test on A498 renal was 82%; in the test on CCRF-CEM leukemia it was 35.8%; in the test with MOLT-4 leukemia, 26%; with SR leukemia, -20.9% (active).

For `CCCCN(CCCC)CC(CN(CC)CC)OC(=O)Nc1ccccc1` (stereo not given), the growth with SK-MEL-2 melanoma was 99.4%; in the test on EKVX NSCLC, 91.7%; in the test on SN12C renal, 94.4%; in the test on UO-31 renal it was 69.7%; with TK-10 renal, 85.5%; in the test on ACHN renal it was 99.2%. Further, the growth was 117% with A498 renal, 98.1% with CCRF-CEM leukemia, 80.8% in the test with MOLT-4 leukemia and 86.3% in the test on SR leukemia.

Take `COc1ccc(-c2cc(-c3nnc(SCC(=O)Nc4ccc(/C(C)=N\O)cc4)n3-c3ccccc3)c3cc(OC)ccc3n2)cc1`: the growth in the test with SK-MEL-2 melanoma is 86.9%; in the test with EKVX NSCLC it was 82.7%; in the test on SN12C renal it was 86.8%; with UO-31 renal, 54.7%; in the test on TK-10 renal it was 87.8%; in the test with ACHN renal, 72.6%. For the same compound, the growth in the test on A498 renal is 78.1%; in the test on CCRF-CEM leukemia, 37.2%; in the test on MOLT-4 leukemia, 29.9%; with SR leukemia, 49.1%.

For `O=C(O)c1cc(N=Nc2ccc(-c3ccc(N=Nc4c(S(=O)(=O)O)cc5ccc(Nc6ccccc6)cc5c4O)cc3)cc2)ccc1O`, the growth with SK-MEL-2 melanoma was 93.8%; with EKVX NSCLC it was 101%; in the test with SN12C renal, 98.7%; in the test with UO-31 renal, 81.3%; in the test on TK-10 renal, 106%; in the test on ACHN renal, 102%. Also, the growth with A498 renal is 99.4%; in the test on CCRF-CEM leukemia, 101%; with MOLT-4 leukemia it was 97.9%; in the test on SR leukemia, 105%.

Turning to `O=C(Nc1ccc2ncnc(Nc3cccc(C(F)(F)F)c3)c2c1)c1cccs1`, the growth in the test with SK-MEL-2 melanoma was 90.7%; in the test with EKVX NSCLC, 32.5%; in the test with SN12C renal, 68.5%; in the test with UO-31 renal it was 51.1%; in the test with TK-10 renal, 47.4%; in the test with ACHN renal, 47.4%. In addition, the growth in the test with A498 renal was 18.9%; in the test on CCRF-CEM leukemia, 37.2%; in the test with MOLT-4 leukemia it was 17.6%; with SR leukemia, 33.8%.

On to `O=c1[nH]c2ccccc2cc1-c1nc2ccc(Cl)cc2[nH]1`, for which the growth is 18.7% in the test on SK-MEL-2 melanoma; 22.6% in the test with EKVX NSCLC; 48.4% with SN12C renal; 45.7% with UO-31 renal; 37.5% in the test with TK-10 renal; 27% with ACHN renal. The growth was 48.3% with A498 renal, 13.7% in the test with CCRF-CEM leukemia, -19.7% (active) in the test with MOLT-4 leukemia and 8.43% (active) with SR leukemia.
